Screening results: PubChem, several laboratories
Sampled rows, rich in hits. Any-hit rate of the full collection: about 4.3%.
HSF-1 act – HSF-1 activators, primary screen, NIH3T3-HGL cells, MG132 stress, luminescence, single point. NIH3T3-HGL HSF-1 luciferase reporter, 8 h; 100% = twice DMSO control signal. activation, % at 9 µM. AID 504408, 2011. 1.7% of 300,000 active;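 active = mean replicate activation of at least 50% with a set share of replicates each reaching 50%; inconclusive = only one of those two conditions met; inactive = mean below 50% and too few replicates reaching it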;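 also: 0% = median of the neutral control wells and 100% = twice that signal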
esBAF inh – Bmi1 luciferase reporter increase in mESCs, primary screen, esBAF inhibitor project, mouse ES cells, Bmi1 luciferase knock-in, single point; 24 h; 100% = twice the neutral-well signal; reporter increase, % at 12.5 µM; 2% of 350,000 active; in the data active = activation above about 40%; inconclusive = no clear call, values can overlap the other calls;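 also: 0% = median of the plate's neutral control wells and 100% = double that signal; a rise in the Bmi1 reporter signal indicates esBAF inhibition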
HSF1 inhib – HSF1 inhibitors in luciferase reporter cells, primary screen, cell-based, NIH3T3, luminescence; NIH3T3-HGL HSE-luciferase, MG132-induced, luminescence 8 h; stronger effect = lower value; activity change, negative = inhibition, % at 7.5 µM (by protocol); 0.77% of 300,000 active; AID 2098, 2009;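 active = more than half of replicate wells show activity change below -50%, luminescence cut by over half; inconclusive = some wells, but at most half, below -50%; inactive = no replicate well below -50%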;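 also: luciferase reports HSF-1 transcriptional activity via heat shock element; 0% = median of DMSO wells and -100% = zero luminescence signal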
MITF TRPM1 HTS – activators of MITF-driven TRPM1 promoter reporter, primary screen, cell-based, SK-MEL-5, luciferase, single point | SK-MEL-5 TRPM1-promoter luciferase, 24 h; % of positive control, neutral wells = 0 | 0.75% of 300,000 active | AID 588334, 2011 | activation, % at 12.5 µM;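 active = mean activation of at least 80% with every replicate also reaching 80%; inconclusive = mean reaches 80% but some replicate falls short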;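 also: 0% = neutral control wells and 100% = parthenolide positive control wells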
SMARCA2 act – SMARCA2 (BRM) function activators, primary screen, cell-based, luminescence, high throughput; activation, % at 9.1 µM; 1% of 370,000 active; MG213 cells, MMTV-luciferase reporter, dexamethasone, overnight; AID 652017, 2013; in the data active = activation above about 7.8%;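 also: 0% = vehicle wells and 100% = reference activator wells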
Wnt bcat act – Wnt/beta-catenin pathway activators, primary screen, cell-based, plate reader, single point | Wnt/beta-catenin reporter cell assay, activator | activation, % at 9.35 µM | 1.2% of 300,000 active; in the data active = activation above about 30%, passing the limit was not always enough; inconclusive = no clear call, values can overlap the other calls;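 also: 0% = neutral control wells and 100% = positive control wells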
Active calls of the source: *.

`CCOC(=O)/C(=C\c1cccc(O)c1)c1nc2sc(C)c(C)c2c(=O)[nH]1` gave HSF-1 act 161*, HSF1 inhib 114, MITF TRPM1 HTS -20, SMARCA2 act -4 and Wnt bcat act 0.
Screening CCOc1ccc(C(=O)N(CC(=O)Nc2cccc(C)c2C)CC2CCCO2)cc1OC (stereo not given) returned esBAF inh -8, MITF TRPM1 HTS 0, SMARCA2 act -2 and Wnt bcat act 51*.
C/C(CCc1oc2c(Br)cc(Br)cc2c1-c1ccc(C)o1)=N\O was read as HSF-1 act 80*, esBAF inh -1, HSF1 inhib 40, MITF TRPM1 HTS -4, SMARCA2 act 0 and Wnt bcat act 0.
Screening O=C(O)CCNc1ccc(NCCC(=O)O)c2c1C(=O)c1ccccc1C2=O returned HSF-1 act -24, HSF1 inhib -5, MITF TRPM1 HTS -24, SMARCA2 act -4 and Wnt bcat act 0.
`Cc1ccc(NC(=S)c2ccccc2)cc1` gave HSF-1 act -31, esBAF inh 68*, HSF1 inhib -24, MITF TRPM1 HTS 82*, SMARCA2 act 7 and Wnt bcat act inconclusive.
`COc1cc(/C=N\Nc2nc3ccccc3[nH]2)cc(OC)c1OC` gave HSF-1 act 437*, esBAF inh -10, HSF1 inhib 346, MITF TRPM1 HTS -2, SMARCA2 act -9 and Wnt bcat act -7.
COc1ccc(C(=O)NCCC2=CCCCC2)cc1 was read as HSF-1 act 6, HSF1 inhib -4, MITF TRPM1 HTS 11, SMARCA2 act 0 and Wnt bcat act inconclusive.
`O=C(C1CCC1)N1C[C@@H]2[C@H](c3ccccc31)[C@@H](CO)N2C(=O)Cc1ccccn1` gave esBAF inh 0.
Screening O=C(NC1CCCCC1)C1CCCN1S(=O)(=O)c1cccc2nsnc12 (stereo not given) returned HSF-1 act 54*, esBAF inh 8, HSF1 inhib 8, SMARCA2 act -3 and Wnt bcat act -7.
For COc1ccc(OC)c(C2C(C(=O)Nc3nc4ccccc4s3)=C(C)NC3=C2C(=O)CCC3)c1 (stereo not given) the results were HSF-1 act 75*, esBAF inh 16, HSF1 inhib 38, MITF TRPM1 HTS 6 and SMARCA2 act -7.
For CCOC(=O)c1ccc(N/C=C\C(=O)c2cccc(OC)c2)cc1 the results were HSF-1 act -9, HSF1 inhib 4, MITF TRPM1 HTS 96* and SMARCA2 act 1.
`CN1CCN(C(=O)C[C@H]2CC[C@@H]3[C@H](COC[C@@H](O)CN3Cc3ccc4c(c3)OCO4)O2)CC1` gave esBAF inh 2.
`COc1ccc(NC(=O)N(C)C[C@H]2OCCCC[C@@H](C)Oc3ccc(NS(C)(=O)=O)cc3C(=O)N([C@@H](C)CO)C[C@H]2C)cc1` gave esBAF inh -1.
`COc1ccc(/C=N/NC(=O)CN(C)S(=O)(=O)c2ccc(NC(C)=O)cc2)cc1` gave HSF-1 act -67, HSF1 inhib -60*, MITF TRPM1 HTS 4, SMARCA2 act -2 and Wnt bcat act 0.
`O=C(CSc1nnc(-c2ccncc2)o1)Nc1cc(F)ccc1F` gave esBAF inh 32, MITF TRPM1 HTS 59, SMARCA2 act 2 and Wnt bcat act 33*.
For Cc1noc(C)c1NC(=O)Nc1ccc2c(c1)CC(=O)N([C@H](C)CO)C[C@H](C)[C@H](CN(C)Cc1ccccc1)O2 the results were esBAF inh 1.
For C/C=C/c1ccc([C@H]2[C@@H](CO)N(Cc3ccccn3)[C@@H]2CNC(C)=O)cc1 the results were esBAF inh -2.
`O/C(=C\c1ccc2ccccc2n1)c1ccc(O)cc1O` gave HSF-1 act 27, esBAF inh -30, HSF1 inhib 15, MITF TRPM1 HTS 20, SMARCA2 act 0 and Wnt bcat act 43*.
For O=C(NC1CCCCC1)N[C@H]1CC[C@H](CCNS(=O)(=O)c2ccc(Cl)cc2)O[C@H]1CO the results were esBAF inh 19.
`CCOC(=O)N1CCC(NC(=O)c2cccs2)CC1` gave HSF-1 act 67*, HSF1 inhib 25, MITF TRPM1 HTS -1, SMARCA2 act -1 and Wnt bcat act 0.
For O=C(C[C@H]1C=C[C@H](NC(=O)C2CCOCC2)[C@H](CO)O1)NCC1CC1 the results were esBAF inh 2.
Cc1ccccc1OCC1Cc2c(nc(N)c(C#N)c2N)O1 (stereo not given) was read as esBAF inh 49*, MITF TRPM1 HTS 78, SMARCA2 act 7 and Wnt bcat act 17.
`C[C@@H]1C(NC(=O)c2ccccc2)CC2CC1C2(C)C` (stereo not given in full) gave HSF-1 act 73*, esBAF inh 2, HSF1 inhib 21, MITF TRPM1 HTS -2, SMARCA2 act 4 and Wnt bcat act -1.
For CCCC1c2ccc(C)n2CCN1C(=O)Nc1ccccc1Cl (stereo not given) the results were HSF-1 act 29, esBAF inh 63*, HSF1 inhib 10, MITF TRPM1 HTS 48 and SMARCA2 act 4.
COc1cccc(S(=O)(=O)Nc2ccc3c(c2)[C@H]2C[C@@H](CC(=O)N(C)C)O[C@@H](CO)[C@H]2O3)c1 was read as esBAF inh 3.
Screening CCOC(=O)/C(C#N)=C/Nc1ccccc1OC returned HSF-1 act 28, esBAF inh 47*, HSF1 inhib 18, MITF TRPM1 HTS 117* and SMARCA2 act 4.
For O=C(C[C@@H]1C[C@H]2c3cc(NC(=O)NC4CCCC4)ccc3O[C@H]2[C@H](CO)O1)NCc1ccc(-c2ccccc2)cc1 the results were esBAF inh 6.
For CC(=O)N1[C@H](C(=O)N2CCCCC2)[C@@H](CO)[C@@H]2Cn3c(ccc(C4=CCCCC4)c3=O)[C@@H]21 the results were esBAF inh 8.
Screening COc1cccc(S(=O)(=O)N(C)C[C@H]2Oc3cc(C#CCC(C)C)ccc3S(=O)(=O)N([C@H](C)CO)C[C@H]2C)c1 returned esBAF inh 4.
Screening C[C@@H]1CN([C@@H](C)CO)C(=O)c2cc(NC(=O)Nc3ccc(C(F)(F)F)cc3)ccc2O[C@@H](C)CCCCO[C@@H]1CN(C)Cc1ccc2c(c1)OCO2 returned esBAF inh 0.
